Laboratory results as given in PubChem BioAssay.
For part of these data: Measured potencies and affinities stand elsewhere. Activity calls are given as the source filed them. Unless noted, no rule for the calls is given here.

Legend:
[1] = target: Cell division control protein 42 homolog (Homo sapiens) (UniProt P60953); test: inhibition of fluorescent GTP binding to constitutively active Cdc42 – biochemical, multiplex bead flow cytometry, Bodipy-FL-GTP, dose response (AID 1333;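 active = fitted half-maximal concentration within the tested dose range, moderate curve steepness, a statistically real signal drop, and little compound fluorescence or tag-binding interference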)
Sequence of Cell division control protein 42 homolog (Homo sapiens) (P60953 whole entry, looked up): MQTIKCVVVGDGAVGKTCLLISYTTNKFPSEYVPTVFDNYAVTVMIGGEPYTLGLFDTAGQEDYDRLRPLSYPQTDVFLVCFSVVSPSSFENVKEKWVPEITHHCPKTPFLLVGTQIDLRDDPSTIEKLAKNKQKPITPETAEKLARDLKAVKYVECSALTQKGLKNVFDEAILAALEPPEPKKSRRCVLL

[2] = target: Cell division control protein 42 homolog (Homo sapiens) (UniProt P60953); test: inhibition of fluorescent GTP binding to wildtype Cdc42 – biochemical, multiplex bead flow cytometry, Bodipy-FL-GTP, dose response (AID 1334;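 active = fitted half-maximal concentration within the tested range, moderate curve steepness, significant signal drop, and little compound fluorescence or bead-linkage interference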); conditions: bead-based flow cytometry, Bodipy-FL-GTP binding to GST-Cdc42; at 100 µM (top of the series) unless noted
[3] = target: GTPase HRas (Homo sapiens) (UniProt P01112); test: Ras wt fluorescent GTP loading blockade – biochemical, wildtype, multiplex bead flow cytometry, dose response (AID 1335;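 active = fitted half-maximal concentration within 10 nM to 100 µM, steepness 0.5 to 2, significant signal drop, low assay interference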); conditions: bead-based flow cytometry, Bodipy-GTP binding to GST-Ras; at 100 µM (top of the series) unless noted
Sequence of GTPase HRas (Homo sapiens) (P01112 whole entry, looked up): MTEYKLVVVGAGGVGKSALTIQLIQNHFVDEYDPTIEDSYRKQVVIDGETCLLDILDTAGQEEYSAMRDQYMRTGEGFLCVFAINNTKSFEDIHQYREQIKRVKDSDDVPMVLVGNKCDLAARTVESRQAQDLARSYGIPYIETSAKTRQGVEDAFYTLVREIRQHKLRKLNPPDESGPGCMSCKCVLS

[4] = test system: Ras-related protein Rab-7a (dog), GTP binding; test: blockers of fluorescent GTP binding to Rab7 – biochemical, wildtype, multiplex bead flow cytometry, dose response (AID 1336)
[5] = target: Ras-related C3 botulinum toxin substrate 1 (Homo sapiens) (UniProt P63000); test: inhibition of wildtype Rac1 nucleotide loading – biochemical, multiplex bead flow cytometry, dose response (AID 1340;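 active = dose curve with midpoint inside tested range, moderate steepness, plateau gap beyond fit error, low compound glow and bead-link interference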); conditions: GST-Rac1 beads, Bodipy-FL-GTP binding; at 100 µM (top of the series) unless noted
[6] = target: GTPase HRas (Homo sapiens) (UniProt P01112); test: blockade of GTP loading onto mutant Ras – biochemical, activated mutant, multiplex bead flow cytometry, dose response (AID 1341;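 active = dose-response curve with midpoint inside the tested range, moderate steepness, significant amplitude and little compound fluorescence or bead-attachment interference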;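 also: GST-tagged constitutively activated Ras mutant immobilized on beads and multiplexed with other GTPases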)

Row | Structure (SMILES) | outcome [1] | fluorescence, percent of control (lower = inhibition) [2] [%] | GTP binding, percent of control [3] [%] | outcome [4] | GTP binding signal, raw median fluorescence (lower = inhibition) (MCF (arbitrary fluorescence units)) [5] | outcome [6]
1 | N#C/C(=C(/O)COc1ccc(Br)cc1)c1nnc2n1CCCCC2 | inactive | 29.2 | 79.2 | inactive | 262 | inactive
2 | N#C/C(=C/c1ccc(-c2cc(C(=O)O)cc(C(=O)O)c2)o1)c1nc2ccccc2s1 | inactive | 27 | 66.4 | inactive | 110 | inactive
3 | O=C(O)c1ccc(COc2ccc(F)cc2)o1 | inactive | 61.2 | 87.5 | inactive | 35 | inactive
4 | Cc1cc(C(F)(F)F)c(C#N)c(SCC(=O)Nc2nc3ccccc3s2)n1 | inactive | 89.9 | 105 | inactive | 188 | inactive
5 | CCc1ccccc1NCc1sc(C(=O)O)cc1C | inactive | 61.1 | 87.1 | inactive | 31.9 | inactive
6 | CSc1ncccc1C(=O)OCC(=O)N1CCOCC1 | inactive | 84.4 | 160 | inactive | 170 | inactive
7 | CCc1ccc(OCc2ccc(C(=O)O)o2)cc1 | inactive | 60.7 | 90.3 | inactive | 35.2 | inactive
8 | CC(C)(C)CC(=O)NC(=S)NCc1ccco1 | inactive | 41.6 | 90.5 | inactive | 312 | inactive
9 | Cc1ccc(C(C)C)c(OCc2ccccc2C(=O)O)c1 | inactive | 73.5 | 87 | inactive | 48.6 | inactive
10 | Cc1cccc(C)c1CCOc1ncccc1C(=O)O | inactive | 80.3 | 251 | inactive | 70.2 | inactive
11 | N#C/C(=C\c1cccnc1)c1nc2ccccc2[nH]1 | inactive | 32.6 | 82.7 | inactive | 251 | inactive
12 | O=c1c2ccccc2nc2c3ccccc3c(Cl)nn12 | inactive | 36.6 | 83.1 | inactive | 213 | inactive
13 | O=S(=O)(Nc1cccc(-c2cn3cccnc3n2)c1)c1ccccc1 | inactive | 34.9 | 48.7 | inactive | 114 | inactive
14 | O=[N+]([O-])c1cc(-c2ncccn2)c([N+](=O)[O-])s1 | inactive | 16.9 | 70.3 | inactive | 292 | inactive
15 | COc1ccc(/C=N/n2c(N)c(S(=O)(=O)c3cccs3)c3nc4ccccc4nc32)cc1OC | inactive | 37.1 | 49.3 | inactive | 118 | inactive
16 | CCN(CC)c1ccc(/C=C(\C#N)c2nc(-c3cccs3)c(NC(C)=O)s2)cc1 | inactive | 99.5 | 114 | inactive | 0 | inactive
17 | CCOC(=O)c1sc(NC(=O)CSc2nnc(Cc3ccccc3)o2)c(C#N)c1C | inactive | 36.5 | 56.1 | inactive | 118 | inactive
18 | CCOC(=O)c1cc(C(=O)OCC)c(=O)[nH]c1N1CCCC1 | inactive | 31.6 | 72.4 | inactive | 262 | inactive
19 | COc1ccc(S(=O)(=O)N2CCOCC2)cc1NC(=O)COc1cccnc1[N+](=O)[O-] | inactive | 36.2 | 78.7 | inactive | 190 | inactive
20 | Cc1ccc(CSc2nnc(-c3ccccc3N)c(=O)[nH]2)cc1 | inactive | 34.1 | 80.1 | inactive | 259 | inactive
21 | COc1cc([N+](=O)[O-])ccc1N=Nc1c(N)[nH]n(-c2ccccc2)c1=O | inactive | 30.5 | 74.5 | inactive | 188 | inactive
22 | Clc1cccc(Cl)c1/C=N\Nc1nccs1 | inactive | 96.7 | 151 | inactive | 190 | inactive

Row | Structure (SMILES) | outcome [1] | fluorescence, percent of control (lower = inhibition) [2] [%] | GTP binding, percent of control [3] [%] | outcome [4] | GTP binding signal, raw median fluorescence (lower = inhibition) (MCF (arbitrary fluorescence units)) [5] | outcome [6]
23 | COc1ccc([N+](=O)[O-])cc1NC(=S)NC(NC(=O)Cc1ccc(OC)c(OC)c1)C(Cl)(Cl)Cl (centres undefined) | inactive | 75.7 | 139 | inactive | 151 | inactive
24 | Cc1nnc(-n2ncc(C#N)c2N)c2nn(-c3cccc(Cl)c3)c(C)c12 | inactive | 62.8 | 76.8 | inactive | 198 | inactive
25 | CCc1ccc(OCc2cccc(C(=O)O)c2)cc1 | inactive | 58.6 | 87.5 | inactive | 32.6 | inactive
26 | Cc1ccc(C(=O)O)c(OCc2ccccc2C)c1 | inactive | 62.4 | 208 | inactive | 59.3 | inactive
27 | CC1=C(C(=O)Nc2ccccc2)C(c2ccc(Cl)cc2)n2c(s/c(=C/c3cccc(OCC(=O)O)c3)c2=O)=N1 (centres undefined) | inactive | 26.5 | 75.3 | inactive | 176 | inactive
28 | COc1cccc(-c2cc(C(F)(F)F)c(C#N)c(=O)[nH]2)c1 | inactive | 30 | 75.7 | inactive | 230 | inactive
29 | COc1ccc(OC)c(S(=O)(=O)Nc2ccc(O)c(Sc3ncn[nH]3)c2)c1 | inactive | 48.6 | 65.1 | inactive | 189 | inactive
30 | Cc1cccc(CSc2ncccc2C(=O)O)c1 | inactive | 69.2 | 70.8 | inactive | 314 | inactive
31 | N#Cc1c(Nc2ccccc2)c(/C=N/N=C/c2ccccc2)c[nH]c1=O | inactive | 35.5 | 81.7 | inactive | 211 | inactive
32 | O=C(CCN1CCCC1Cc1ccccc1)c1ccc2c(c1)OCCO2 (centres undefined) | inactive | 31.5 | 82.4 | inactive | 236 | inactive
33 | CCN1/C(=C/c2ccc3cc(C)ccc3[n+]2C)Sc2ccc3sccc3c21 | inactive | 41.6 | 74.4 | inactive | 263 | inactive
34 | COc1ccc(C2=Nn3c(nnc3-c3ccco3)SC2)cc1OC | inactive | 69.9 | 137 | inactive | 146 | inactive
35 | Oc1ccc(/C=N/NC(=S)N/N=C/c2ccc(O)cc2)cc1 | inactive | 45 | 88.4 | inactive | 177 | inactive
36 | Nc1[nH]nc2ncc3cc4ccccc4nc3c12 | inactive | 34.1 | 71.9 | inactive | 153 | inactive
37 | CCCN1C(=O)/C(=C\C=C2/Sc3ccccc3N2CC)SC1=S | inactive | 34.7 | 57.8 | inactive | 181 | inactive
38 | Cc1cccc(CCSc2ncccc2C(=O)O)c1 | inactive | 119 | 320 | inactive | 97 | inactive
39 | O=C(Cc1csc(Nc2nc(=S)[nH]c3ccccc23)n1)NCCCN1CCN(c2cccc(Cl)c2)CC1 | inactive | 34.3 | 75.8 | inactive | 192 | inactive
40 | O=c1c2ccccc2nc2c3ccccc3c(NCCN3CCOCC3)nn12 | inactive | 42.6 | 52.2 | inactive | 132 | inactive
41 | O=C(COc1cc(Cl)ccc1Cl)Nc1nnc(CC(=O)N2CCOCC2)s1 | inactive | 90.6 | 152 | inactive | 178 | inactive
42 | CCOc1cc(/C=C(/C#N)c2nc3ccccc3[nH]2)ccc1OCc1ccc(C(=O)O)o1 | inactive | 56.8 | 84.9 | inactive | 103 | inactive
43 | CCOC(=O)c1c(-c2ccc(C)cc2)csc1NC(=O)/C(C#N)=C/c1ccc(O)c(OC)c1 | inactive | 87.8 | 99.4 | inactive | 226 | inactive
44 | O=C(CCl)Nc1cccn2ncnc12 | inactive | 37.7 | 83 | inactive | 274 | inactive

Row | Structure (SMILES) | outcome [1] | fluorescence, percent of control (lower = inhibition) [2] [%] | GTP binding, percent of control [3] [%] | outcome [4] | GTP binding signal, raw median fluorescence (lower = inhibition) (MCF (arbitrary fluorescence units)) [5] | outcome [6]
45 | Cc1nnc(SCCN2CCOCC2)c2nn(-c3ccccc3F)c(C)c12 | inactive | 48.5 | 61.1 | inactive | 196 | inactive
46 | Cc1ccc(-c2nnc3c4ccccc4c(C)nn23)cc1S(=O)(=O)N1CCN(CCO)CC1 | inactive | 38.3 | 86.6 | inactive | 238 | inactive
47 | CC(C)(C)C#CC(=O)c1ccc([N+](=O)[O-])cc1 | inactive | 37.9 | 196 | inactive | 49.6 | inactive
48 | COc1ccc(CCNc2nc(=S)[nH]c3cc(OC)c(OC)cc23)cc1OC | inactive | 25.9 | 57.9 | inactive | 111 | inactive
49 | COc1ccc(OCc2nc3c4cc(OC)c(OC)cc4nc(=S)n3[nH]2)cc1 | inactive | 31.9 | 75.5 | inactive | 186 | inactive
50 | CCN(CC)c1ccc(/C=C(/C#N)c2nc3ccc(C)cc3[nH]2)c(OC(C)C)c1 | inactive | 96.1 | 108 | inactive | 264 | inactive
51 | O=C(O)c1cc(C(=O)O)cc(-c2ccc(/C=c3/sc4nc5ccccc5n4c3=O)o2)c1 | inactive | 30 | 72.3 | inactive | 185 | inactive
52 | COc1cc2[nH]c(=S)nc(NCCC(C)C)c2cc1OC | inactive | 29.1 | 55.6 | inactive | 123 | inactive
53 | Cc1[nH]c2ccccc2c1/C=C/C(=O)c1ccccc1 | inactive | 68.9 | 81.7 | inactive | 216 | inactive
54 | COc1cc(/C=C/C(=O)Nc2ccc3nc4n(c(=O)c3c2)CCCC4)cc(OC)c1OC | inactive | 32.7 | 72 | inactive | 200 | inactive
55 | CC(C)n1c(O)c(N=Nc2ccc(Cl)nn2)c2ccccc21 | inactive | 69.1 | 78.2 | inactive | 196 | inactive
56 | O=C(COc1ccccc1C(=O)N/N=C\c1ccc(O)c(O)c1)N/N=C/c1ccc(O)c(O)c1 | inactive | 38 | 157 | inactive | 193 | inactive
57 | CCN(CC)S(=O)(=O)c1cc([N+](=O)[O-])ccc1N=Nc1c(O)[nH]c2ccccc12 | inactive | 82.9 | 87.4 | inactive | 351 | inactive
58 | CC(C)N(C)NC(=S)Nc1ccccc1 | inactive | 53.9 | 64.3 | inactive | 210 | inactive
59 | COc1cc2[nH]c(=S)nc(NCc3ccccn3)c2cc1OC | inactive | 31.9 | 71.7 | inactive | 176 | inactive
60 | COc1ccc(/C=N/NC(=O)c2cccnc2)cc1Cn1nc([N+](=O)[O-])c(Br)c1C | inactive | 31.2 | 67 | inactive | 153 | inactive
61 | COc1ccc(C=O)cc1CSc1ncccc1C(=O)O | inactive | 61.6 | 88.9 | inactive | 33.8 | inactive
62 | COc1ccc(C(CC(=O)O)NC(=O)c2cc3cc(Br)ccc3oc2=O)cc1OC (centres undefined) | inactive | 31 | 78.7 | inactive | 213 | inactive
63 | Cn1cc(C(=O)N2CCc3ccccc3C2)c(=O)c2cc(S(=O)(=O)N3CCCCC3)ccc21 | inactive | 60.6 | 110 | inactive | 370 | inactive
64 | Cc1cc(OCc2ccc(C(=O)O)o2)ccc1Cl | inactive | 57.7 | 85.2 | inactive | 31.8 | inactive
